Experimental data as given in PubChem BioAssay (NCI).
About 79,000 compounds went through this panel and 15% of them were active in at least one assay; those are over-represented in the sample as a whole. A number with no mark means an inactive call. The source made the active and inactive calls. Rule as the data show it: active = growth inhibition above about 70%; inactive = the rest.

Experiments:
[1] = NCI Yeast Anticancer Drug Screen. Data for the rad50 strain (AID 155);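 also: 0% = growth of vehicle-only cultures of the same strain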; conditions: S. cerevisiae rad50 strain growth inhibition, stronger effect = higher value
In short: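 Relative growth inhibition (compound vs vehicle) was measured in yeast with a defined repair-gene alteration.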

[2] = NCI Yeast Anticancer Drug Screen. Data for the mec2-1 strain (AID 157); conditions: S. cerevisiae mec2-1 strain, stronger effect = higher value
In short: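 Each compound was tested on mec2-1 yeast, a strain altered in DNA damage repair or cell cycle control. Growth inhibition is reported relative to vehicle.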

[3] = NCI Yeast Anticancer Drug Screen. Data for the sgs1 mgt1 strain (AID 161);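 also: 0% = growth of cultures given vehicle only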; conditions: S. cerevisiae sgs1 mgt1 strain, stronger effect = higher value
In short: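 Genetically altered yeast, compound exposure, growth inhibition relative to vehicle.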

[4] = NCI Yeast Anticancer Drug Screen. Data for the cln2 rad14 strain (AID 165);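 also: 0% = growth equal to vehicle treated cultures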; conditions: S. cerevisiae cln2 rad14 strain, stronger effect = higher value
In short: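 Test compounds were added to cln2 rad14 yeast cultures; inhibition of growth was then determined by comparison with vehicle treatment.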

[5] = NCI Yeast Anticancer Drug Screen. Data for the bub3 strain (AID 167); conditions: S. cerevisiae bub3 mutant strain, stronger effect = higher value
In short: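 Screening used yeast with an engineered genetic alteration affecting cell cycle control. Compound-exposed cultures were compared with vehicle cultures, and reduced growth was taken as inhibition.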

[6] = NCI Yeast Anticancer Drug Screen. Data for the mlh1 rad18 strain (AID 175); conditions: S. cerevisiae mlh1 rad18 strain growth inhibition, stronger effect = higher value
In short: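 Inhibition values reflect reduced growth of mutant yeast versus vehicle-treated controls following compound exposure; the mutations affect DNA damage repair.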

[7] = at 5.0 µM (retest, dose inferred, filed as 0.5)
[8] = at 50.0 µM (retest, dose inferred, filed as 5.0)

Structure (SMILES)	growth inhibition [1, 7]	growth inhibition [1, 8]	growth inhibition ([1]; at 50.0 µM)	growth inhibition [2, 7]	growth inhibition [2, 8]	growth inhibition ([2]; at 50.0 µM)	growth inhibition [3, 7]	growth inhibition [3, 8]	growth inhibition ([3]; at 50.0 µM)	growth inhibition [4, 7]	growth inhibition [4, 8]	growth inhibition ([4]; at 50.0 µM)	growth inhibition [5, 7]	growth inhibition [5, 8]	growth inhibition ([5]; at 50.0 µM)	growth inhibition [6, 7]	growth inhibition [6, 8]	growth inhibition ([6]; at 50.0 µM)
Oc1cc2c(cc1C(c1ccc(F)cc1)N1CCCCC1)OCO2 (stereo not given)	-1%	76% (active)	63%	-5%	73% (active)	64.4%	6%	77% (active)	85.5% (active)	-4%	39%	54.9%	-8%	54%	84.4% (active)	-1%	88% (active)	59.3%
NCc1cccc(O)c1O	27%	61%	73.7% (active)	22%	41%	81.1% (active)	14%	51%	41.5%	15%	46%	24.7%	20%	72% (active)	53.6%	28%	44%	24.9%
O=C1c2cccc(S(=O)(=O)O)c2C(=O)c2cccc([N+](=O)[O-])c21	2%	30%	31.1%	0%	31%	23%	5%	45%	16.3%	-1%	28%	-8.35%	-1%	25%	16.6%	6%	40%	69.1%
CCCCC#CCCOC(=O)C#CCCCC	1%	6%	30%	1%	4%	28.2%	3%	7%	-0.85%	8%	9%	92% (active)	3%	12%	-21.3%	0%	3%	3.25%
CCOC1(c2ccccc2)c2ccccc2S(=O)(=O)N1C (stereo not given)	-3%	4%	11.1%	-4%	16%	0.95%	14%	33%	11.2%	6%	12%	56.9%	1%	10%	40.8%	18%	11%	9%
COC(CC[P+](c1ccccc1)(c1ccccc1)c1ccccc1)(C(=O)c1ccccc1)c1ccccc1 (stereo not given)	91% (active)	99% (active)	98.7% (active)	97% (active)	99% (active)	99.7% (active)	88% (active)	99% (active)	99.8% (active)	90% (active)	99% (active)	98.8% (active)	94% (active)	100% (active)	99.7% (active)	92% (active)	100% (active)	99.5% (active)
CCc1cccc(CC)c1NC(=S)N/C=C(\C#N)C(=O)c1ccc2ccccc2c1	7%	14%	44.8%	-2%	6%	38.5%	0%	13%	61.4%	-23%	5%	6.85%	3%	7%	59.1%	-2%	5%	67.2%
O=[N+]([O-])c1ncn(C2OC(CO)C(O)C2O)c1S (stereo not given)	-5%	-3%	-2.85%	2%	-8%	24.6%	-1%	-3%	14.6%	-3%	-5%	66.1%	-12%	-14%	1.15%	-6%	-8%	8.05%
CCCCCCCCCCCC(=O)N(CC)CC	-3%	99% (active)	99.8% (active)	1%	99% (active)	99.9% (active)	-4%	100% (active)	99.8% (active)	-1%	99% (active)	99% (active)	2%	100% (active)	99.7% (active)	14%	99% (active)	99.8% (active)
COc1cc2c(c(-c3cn(C)c4ccccc34)c1OC)OCO2	4%	24%	36.2%	0%	54%	15.3%	4%	59%	86% (active)	-1%	1%	-30.6%	2%	78% (active)	84.5% (active)	0%	35%	41.9%
